Screens from PubChem BioAssay.
Anthrax LF inh2 = anthrax lethal factor protease inhibition; multiplex microsphere protease cleavage assay, LF; P15917; inhibition, % at 10 µM; 360,000 compounds, 0.12% hits; AID 588501
Target sequence (P15917 whole entry, looked up): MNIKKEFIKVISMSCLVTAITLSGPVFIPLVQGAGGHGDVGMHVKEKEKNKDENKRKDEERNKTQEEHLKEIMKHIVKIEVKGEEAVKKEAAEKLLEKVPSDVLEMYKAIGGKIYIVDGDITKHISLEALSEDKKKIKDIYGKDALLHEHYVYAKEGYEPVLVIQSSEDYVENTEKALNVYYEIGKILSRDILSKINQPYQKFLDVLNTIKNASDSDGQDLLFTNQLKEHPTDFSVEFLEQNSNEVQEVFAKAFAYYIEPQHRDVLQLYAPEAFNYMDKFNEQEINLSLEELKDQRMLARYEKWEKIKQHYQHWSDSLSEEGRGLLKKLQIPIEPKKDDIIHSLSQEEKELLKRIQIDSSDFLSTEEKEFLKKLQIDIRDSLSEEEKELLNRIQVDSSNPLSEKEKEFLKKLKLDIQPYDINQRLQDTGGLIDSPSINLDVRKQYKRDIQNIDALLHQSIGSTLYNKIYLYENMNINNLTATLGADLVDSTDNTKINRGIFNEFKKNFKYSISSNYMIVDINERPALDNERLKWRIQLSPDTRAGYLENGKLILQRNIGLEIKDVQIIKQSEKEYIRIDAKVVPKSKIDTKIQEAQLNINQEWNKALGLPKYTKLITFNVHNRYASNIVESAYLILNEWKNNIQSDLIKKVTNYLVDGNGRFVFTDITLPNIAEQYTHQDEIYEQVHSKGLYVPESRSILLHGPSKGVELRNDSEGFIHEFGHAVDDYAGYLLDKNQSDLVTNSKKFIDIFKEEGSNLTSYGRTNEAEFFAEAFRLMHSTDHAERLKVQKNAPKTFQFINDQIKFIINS
Autofluor counter = compound fluorescence in toxin protease inhibitor counterscreen; 360,000 compounds, 3.1% hits; compound autofluorescence counterscreen, microsphere flow cytometry; hits give high values; fluorescence intensity (no concentration beside the values); in the data active = fluorescence intensity above about 16000; inconclusive = no clear call, values can overlap the other calls
BoNT A protease = BoNT A light chain protease inhibition; multiplex microsphere protease substrate cleavage, flow cytometry; 360,000 compounds, 0.17% hits; inhibition, % at 10 µM; AID 588499
BoNT F protease = BoNT F light chain protease inhibition. AID 588497. Multiplex microsphere protease cleavage assay, flow cytometry. 360,000 compounds, 0.22% hits. inhibition, % at 10 µM; in the data active = inhibition above about 35%, passing the limit was not always enough; inconclusive = no clear call, values can overlap the other calls
BH1578 lux ind = inducers of Vibrio cholerae quorum light production without autoinducers. V. cholerae BH1578 lux reporter, luminescence, 6 h. AID 588436. 350,000 compounds, 0.16% hits. activation, % at 18.7 µM; in the data active = activation mostly above about 9.7%, no sharp cut-off; inconclusive = no clear call, values can overlap the other calls; inactive = mostly below about 3.7%
A number is an active result. Rows were chosen to be rich in hits. Some 3.5% of all compounds tested hit in one or more screens of this group. Rule as the data show it, unless noted: active = inhibition above about 30%; inconclusive = no clear call, values can overlap the other calls; inactive = below that.

Results for COc1ccc(CCNc2nc(Cl)nc(NC(C)(C)CO)n2)cc1OC ?
Anthrax LF inh2: inactive; Autofluor counter: inactive; BoNT A protease: inactive; BoNT F protease: inconclusive; BH1578 lux ind: inactive

What do the screens show for `O=C(NC1CC1)C1CCN(c2ccc(S(=O)(=O)N3CCOCC3)cc2Cl)CC1`?
Anthrax LF inh2: inactive; Autofluor counter: 22681; BoNT A protease: inactive; BoNT F protease: inactive; BH1578 lux ind: inactive

Results for Cc1ccc(N2CS(=O)(=O)/C(=C/N(C)C)C2=O)cc1 ?
Anthrax LF inh2: inactive; Autofluor counter: 21872; BoNT A protease: inactive; BoNT F protease: inactive; BH1578 lux ind: inactive

How did CC(C)(CO)NCc1ccccc1OCC(=O)Nc1ccccc1 do in these assays?
Anthrax LF inh2: inactive; Autofluor counter: inactive; BoNT A protease: inactive; BoNT F protease: inactive; BH1578 lux ind: inactive

What do the screens show for `CC(=O)C1C(c2ccncc2)NC(=O)NC1(O)C(F)(F)F` (stereo not drawn)?
Anthrax LF inh2: inactive; Autofluor counter: 22926; BoNT A protease: inactive; BoNT F protease: inactive; BH1578 lux ind: inactive

How did COc1ccc(S(=O)(=O)N2Cc3ccccc3CC2C(=O)Nc2nccs2)cc1OC (stereo not drawn) do in these assays?
Anthrax LF inh2: inactive; Autofluor counter: inactive; BoNT A protease: inactive; BoNT F protease: inactive; BH1578 lux ind: inactive

Results for COCCCn1c(SCc2cc(=O)[nH]c3ccccc23)nnc1-c1ccco1 ?
Anthrax LF inh2: inactive; Autofluor counter: inactive; BoNT A protease: inactive; BoNT F protease: inactive; BH1578 lux ind: inactive

Results for CCN1/C(=C/C=C/C=C/C=C/c2sc3ccccc3[n+]2CC)Sc2ccccc21 ?
Anthrax LF inh2: inactive; Autofluor counter: inactive; BoNT A protease: inactive; BoNT F protease: inactive; BH1578 lux ind: inactive

How did CC(C)c1ccc(CN(C(=O)C2COc3ccccc3O2)C2CCS(=O)(=O)C2)cc1 (stereo not drawn) do in these assays?
Anthrax LF inh2: inactive; Autofluor counter: 16571; BoNT A protease: inactive; BoNT F protease: inactive; BH1578 lux ind: inactive

Results for CCOC(=O)c1nc(C)[nH]c1C(=O)OCC ?
Anthrax LF inh2: inactive; Autofluor counter: 22419; BoNT A protease: inconclusive; BoNT F protease: inactive; BH1578 lux ind: inactive

How did CCCn1nnnc1-c1ccc(Cl)cc1 do in these assays?
Anthrax LF inh2: inactive; Autofluor counter: 19416; BoNT A protease: inactive; BoNT F protease: inactive; BH1578 lux ind: inactive

Results for CSc1ccc(C(=O)C2CCCN(C(=O)Cc3nonc3C)C2)cc1 (stereo not drawn) ?
Anthrax LF inh2: inactive; Autofluor counter: inactive; BoNT A protease: inactive; BoNT F protease: inactive; BH1578 lux ind: inactive

Results for COc1nccc(NCc2ccccc2)c1C#N ?
Anthrax LF inh2: inactive; Autofluor counter: inactive; BoNT A protease: inactive; BoNT F protease: inconclusive; BH1578 lux ind: inactive

How did CC(=O)Nc1ccc(S(=O)(=O)N(c2cccnc2)S(=O)(=O)c2ccc(NC(C)=O)cc2)cc1 do in these assays?
Anthrax LF inh2: inactive; Autofluor counter: 23675; BoNT A protease: inactive; BoNT F protease: inactive; BH1578 lux ind: inactive

Results for CCOC(=O)c1oc2ccccc2c1CN1CCCCC1 ?
Anthrax LF inh2: inactive; Autofluor counter: inactive; BoNT A protease: inactive; BoNT F protease: inactive; BH1578 lux ind: inactive

How did Cc1cccc(CSc2nnc(-c3ccco3)o2)c1 do in these assays?
Anthrax LF inh2: inactive; Autofluor counter: inactive; BoNT A protease: inactive; BoNT F protease: inactive; BH1578 lux ind: inactive

Results for CCOc1cc(C(=O)NCc2nnc(SCC(=O)OC)n2C)cc(OCC)c1OCC ?
Anthrax LF inh2: inactive; Autofluor counter: inactive; BoNT A protease: inactive; BoNT F protease: inactive; BH1578 lux ind: inactive

What do the screens show for `O=C(Nc1cccc(C(F)(F)F)c1)c1cc(-c2ccco2)on1`?
Anthrax LF inh2: inactive; Autofluor counter: inactive; BoNT A protease: inactive; BoNT F protease: inactive; BH1578 lux ind: inactive

How did CN1CCC(OC(=O)c2cccc(Br)c2)CC1 do in these assays?
Anthrax LF inh2: inactive; Autofluor counter: 21018; BoNT A protease: inactive; BoNT F protease: inactive; BH1578 lux ind: inactive

How did O=S(=O)(NCCc1ccccc1)c1ccc(Br)cc1 do in these assays?
Anthrax LF inh2: inactive; Autofluor counter: inactive; BoNT A protease: inactive; BoNT F protease: inconclusive; BH1578 lux ind: inactive

What do the screens show for `Cc1cc2cc(CN3C(=O)c4ccccc4C3=O)ccc2n1C`?
Anthrax LF inh2: inactive; Autofluor counter: inactive; BoNT A protease: 88; BoNT F protease: inactive; BH1578 lux ind: inactive

Results for COC(=O)C1=NN(c2ccccc2)C2(S1)SC(C(C)=O)=C(C)N2c1ccccc1 (stereo not drawn) ?
Anthrax LF inh2: inactive; Autofluor counter: inactive; BoNT A protease: inactive; BoNT F protease: inactive; BH1578 lux ind: inactive

What do the screens show for `CC1(c2nnc(Cc3ccccc3)o2)CC(c2ccccc2[N+](=O)[O-])=NO1` (stereo not drawn)?
Anthrax LF inh2: inactive; Autofluor counter: inactive; BoNT A protease: inactive; BoNT F protease: inactive; BH1578 lux ind: inactive

What do the screens show for `COc1ccc(C2CN=NC2C(=O)c2ccccc2)cc1` (stereo not drawn)?
Anthrax LF inh2: inactive; Autofluor counter: inactive; BoNT A protease: inactive; BoNT F protease: inconclusive; BH1578 lux ind: inactive

How did COc1ccc(NC(=O)CSc2nnc(-c3ccccc3C)n2C)cc1 do in these assays?
Anthrax LF inh2: inactive; Autofluor counter: 19446; BoNT A protease: inconclusive; BoNT F protease: inactive; BH1578 lux ind: inactive

How did CCc1ccc(CN(C)CCc2ccccn2)cc1 do in these assays?
Anthrax LF inh2: inactive; Autofluor counter: 16273; BoNT A protease: inconclusive; BoNT F protease: inactive; BH1578 lux ind: inactive

How did O=C(c1ccco1)N1CCN(CC2CC3C=CC2C3)CC1 (stereo not drawn) do in these assays?
Anthrax LF inh2: inactive; Autofluor counter: 20016; BoNT A protease: inactive; BoNT F protease: inactive; BH1578 lux ind: inactive

Results for CCOC(=O)CSc1nnc(NC(=O)c2cccc(S(=O)(=O)N3CCCCCC3)c2)s1 ?
Anthrax LF inh2: inactive; Autofluor counter: 24044; BoNT A protease: inactive; BoNT F protease: inactive; BH1578 lux ind: inactive

How did COc1ccc(C(=O)Nc2ccc(O)c3ccccc23)cc1OC do in these assays?
Anthrax LF inh2: inactive; Autofluor counter: inactive; BoNT A protease: inactive; BoNT F protease: inconclusive; BH1578 lux ind: inactive

Results for COc1c(Br)cc(Br)cc1/C=N/n1c(C)nnc1C ?
Anthrax LF inh2: inactive; Autofluor counter: inactive; BoNT A protease: inactive; BoNT F protease: inactive; BH1578 lux ind: 5.6

How did Cc1nc2cc(-c3ccccc3)nn2c(C)c1CCC(=O)N1CCC2(CC1)OCCO2 do in these assays?
Anthrax LF inh2: inactive; Autofluor counter: 16588; BoNT A protease: inactive; BoNT F protease: inactive; BH1578 lux ind: inactive

How did O=C(Nc1ccc2c(c1)C(=O)NC2=O)c1cc(Cl)ccc1Cl do in these assays?
Anthrax LF inh2: inactive; Autofluor counter: inactive; BoNT A protease: inactive; BoNT F protease: inactive; BH1578 lux ind: inactive

What do the screens show for `CCCN1CCN(C(c2cc3cc(OCC)ccc3[nH]c2=O)c2nnnn2C2CCCCC2)CC1` (stereo not drawn)?
Anthrax LF inh2: inactive; Autofluor counter: 22710; BoNT A protease: inconclusive; BoNT F protease: inactive; BH1578 lux ind: inactive

What do the screens show for `CCc1ccc2[nH]c(=O)c(CN(CCN3CCCC3)C(=O)NC3CCCCC3)cc2c1`?
Anthrax LF inh2: inactive; Autofluor counter: inactive; BoNT A protease: inactive; BoNT F protease: inactive; BH1578 lux ind: inactive

What do the screens show for `CCCC(=O)n1nc(-c2ccc(C)cc2)nc1NCc1ccco1`?
Anthrax LF inh2: inactive; Autofluor counter: inactive; BoNT A protease: inactive; BoNT F protease: inactive; BH1578 lux ind: inactive
